PubChem BioAssay (Tox21)
Inconclusive results are not listed. Activity calls are given as the source filed them. Unless noted, the call rests on the fitted dose curve; in most records, active means well fitted curve in the direction sought with a large enough effect in the repeat runs; inconclusive means weak or mixed curves; inactive means no such curve, though single readings can be large; an effect the other way counts as inactive or inconclusive.

Experiments:
[1] = qHTS assay to identify small molecule antagonists of the glucocorticoid receptor (GR) signaling pathway - cell viability counter screen (AID 720693); further: nearly all actives have a fitted effect of over 55% in size
[2] = qHTS assay for identifying genotoxic compounds that show differential cytotoxicity against isogenic chicken DT40 cell lines with known DNA damage response pathways - Rev3 mutant cell line (AID 743014); further: nearly all actives have a fitted effect of over 55% in size; further: potency means the concentration at half of the fitted maximal effect
[3] = qHTS assay for identifying genotoxic compounds that show differential cytotoxicity against isogenic chicken DT40 cell lines with known DNA damage response pathways - Rad54/Ku70 mutant cell line (AID 743015); further: potency means the concentration at half of the fitted maximal effect; nearly all actives have a fitted effect of over 60% in size
[4] = qHTS assay to identify small molecule antagonists of the androgen receptor (AR) signaling pathway - cell viability counter screen (AID 743033; further: nearly all actives have a fitted effect of over 45% in size; further: potency means the concentration at half of the fitted maximal effect)
[5] = qHTS assay to identify small molecule antagonists of the thyroid receptor (TR) signaling pathway - cell viability counter screen (AID 743064); further: nearly all actives have a fitted effect of over 50% in size; further: potency means the concentration at half of the fitted maximal effect
In short: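 Rat GH3 pituitary tumor cells stably expressing two TR response elements driving luciferase were plated, rested 4 h, then dosed with library compounds and T3 (1 nM final). After 23.5 h at 37 °C, CellTiter-Fluor was added for 30 min and fluorescence recorded.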

[6] = qHTS assay to identify small molecule antagonists of the thyroid receptor (TR) signaling pathway (AID 743065); further: nearly all actives have a fitted effect of over 55% in size; further: potency means the concentration at half of the fitted maximal effect
In short: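 GH3.TRE-Luc rat pituitary cells (two TREs driving luciferase) were dosed with compound, then stimulated with 1 nM T3 (final) for 23.5 h at 37 C. ONE-Glo luminescence was the read-out, with CellTiter-Fluor fluorescence as the cytotoxicity counter-screen.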

[7] = test system: thyroid hormone receptor (rat, GH3 cells); assay: qHTS assay to identify small molecule agonists of the thyroid receptor (TR) signaling pathway (AID 743066; calls by dose curve)
[8] = biological target: Estrogen receptor (Homo sapiens) (UniProt P03372); assay: qHTS assay to identify small molecule antagonists of the estrogen receptor alpha (ER-alpha) signaling pathway (AID 743069; active means well fitted curve in the direction sought with a large enough effect in the signal ratio in the repeat runs, not every such curve was filed as active; the % refers to the signal ratio)
Chain of Estrogen receptor (Homo sapiens) (P03372 whole entry, looked up): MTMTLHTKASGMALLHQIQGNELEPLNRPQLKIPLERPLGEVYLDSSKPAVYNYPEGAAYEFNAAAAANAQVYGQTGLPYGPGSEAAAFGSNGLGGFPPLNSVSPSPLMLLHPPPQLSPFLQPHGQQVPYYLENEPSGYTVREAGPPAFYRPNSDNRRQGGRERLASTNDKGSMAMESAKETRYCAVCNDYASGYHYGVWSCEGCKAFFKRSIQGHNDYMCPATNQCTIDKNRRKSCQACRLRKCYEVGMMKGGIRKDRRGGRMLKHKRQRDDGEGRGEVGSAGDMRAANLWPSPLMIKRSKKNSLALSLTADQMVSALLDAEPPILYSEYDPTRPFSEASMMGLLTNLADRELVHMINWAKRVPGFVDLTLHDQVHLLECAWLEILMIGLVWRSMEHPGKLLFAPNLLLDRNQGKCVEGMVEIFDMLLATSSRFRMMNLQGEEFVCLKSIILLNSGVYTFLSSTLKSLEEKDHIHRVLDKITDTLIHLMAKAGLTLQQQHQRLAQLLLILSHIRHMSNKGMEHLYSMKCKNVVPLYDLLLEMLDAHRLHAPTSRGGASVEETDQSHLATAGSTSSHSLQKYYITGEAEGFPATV
In short: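 Beta-lactamase FRET fluorescence is read after 2 hr at room temperature with LiveBLAzer B/G substrate. Before that, ER-alpha-bla HEK293 cells sit 4 hr after plating, then receive compound plus 17beta-estradiol and incubate 18 hr at 37C.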

[9] = qHTS assay to identify small molecule antagonists of the estrogen receptor alpha (ER-alpha) signaling pathway - cell viability counter screen (AID 743074; calls by dose curve;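 further: HEK293 cells carrying ER-alpha-UAS-bla reporter stimulated with 17beta-estradiol; nearly all actives have a fitted effect of over 45% in size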; further: potency means the concentration at half of the fitted maximal effect)
[10] = biological target: Estrogen receptor (Homo sapiens) (UniProt P03372); assay: qHTS assay to identify small molecule agonists of the estrogen receptor alpha (ER-alpha) signaling pathway (AID 743075; calls by dose curve;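 further: HEK293 GripTite cells with ER-alpha and UAS-driven beta-lactamase reporter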)
[11] = qHTS assay to identify small molecule antagonists of the estrogen receptor alpha (ER-alpha) signaling pathway using the BG1 cell line (AID 743080; calls by dose curve;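 further: BG1 cells stimulated with 17beta-estradiol alongside compound; nearly all actives have a fitted effect of over 25% in size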); details: BG1Luc4E2 ERE-luciferase antagonist mode, luminescence; activity change, negative = inhibition: at 70.3 µM (top of the series)
In short: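 BG1-Luc-4E2 cells (endogenous full-length ER-alpha, 4xERE luciferase) hormone-starved 5 days in charcoal-stripped FBS, plated 4,000/well for 24 h, then compound plus 17beta-estradiol for 21.5 h at 37 C; ONE-Glo luminescence read.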

[12] = qHTS assay to identify small molecule antagonists of the estrogen receptor alpha (ER-alpha) signaling pathway using the BG1 cell line - cell viability counter screen (AID 743081);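 further: compound given together with 17beta-estradiol as the ER stimulus; nearly all actives have a fitted effect of over 45% in size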
Aromatase (Homo sapiens) = Aromatase (Homo sapiens) (UniProt P11511); assay: qHTS assay to identify aromatase inhibitors (AID 743083); further: nearly all actives have a fitted effect of over 55% in size; further: potency means the concentration at half of the fitted maximal effect
Chain of Aromatase (Homo sapiens) (P11511 whole entry, looked up): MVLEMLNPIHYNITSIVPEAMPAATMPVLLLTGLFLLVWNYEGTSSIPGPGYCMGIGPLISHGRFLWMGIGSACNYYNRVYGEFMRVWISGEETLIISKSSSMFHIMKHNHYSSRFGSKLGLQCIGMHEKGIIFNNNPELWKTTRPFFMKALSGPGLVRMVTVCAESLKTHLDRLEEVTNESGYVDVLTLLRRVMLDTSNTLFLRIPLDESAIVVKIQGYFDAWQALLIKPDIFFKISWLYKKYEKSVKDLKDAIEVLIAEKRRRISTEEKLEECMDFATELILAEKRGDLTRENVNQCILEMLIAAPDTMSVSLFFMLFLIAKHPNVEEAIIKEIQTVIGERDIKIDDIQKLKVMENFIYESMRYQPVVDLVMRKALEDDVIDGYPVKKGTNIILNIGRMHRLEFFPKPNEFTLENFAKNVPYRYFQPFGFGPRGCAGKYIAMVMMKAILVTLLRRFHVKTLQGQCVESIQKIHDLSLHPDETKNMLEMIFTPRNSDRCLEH

[13] = qHTS assay for identifying genotoxic compounds that show differential cytotoxicity against isogenic chicken DT40 cell lines with known DNA damage response pathways - wild type cell line (AID 743012); further: potency means the concentration at half of the fitted maximal effect; nearly all actives have a fitted effect of over 60% in size
In short: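 Viability by ATP luminescence (CellTiter-Glo, 30 min RT) after 40 h compound treatment at 37 C/5% CO2, using 300 parental DNA repair-proficient DT40 cells per well.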

[14] = biological target: Androgen receptor (Homo sapiens) (UniProt P10275); assay: qHTS assay to identify small molecule antagonists of the androgen receptor (AR) signaling pathway (AID 743035; active means well fitted inhibition curve with a large enough effect in the signal ratio in the repeat runs, not every such curve was filed as active; the % refers to the signal ratio; further: potency means the concentration at half of the fitted maximal effect)
Chain of Androgen receptor (Homo sapiens) (P10275 whole entry, looked up): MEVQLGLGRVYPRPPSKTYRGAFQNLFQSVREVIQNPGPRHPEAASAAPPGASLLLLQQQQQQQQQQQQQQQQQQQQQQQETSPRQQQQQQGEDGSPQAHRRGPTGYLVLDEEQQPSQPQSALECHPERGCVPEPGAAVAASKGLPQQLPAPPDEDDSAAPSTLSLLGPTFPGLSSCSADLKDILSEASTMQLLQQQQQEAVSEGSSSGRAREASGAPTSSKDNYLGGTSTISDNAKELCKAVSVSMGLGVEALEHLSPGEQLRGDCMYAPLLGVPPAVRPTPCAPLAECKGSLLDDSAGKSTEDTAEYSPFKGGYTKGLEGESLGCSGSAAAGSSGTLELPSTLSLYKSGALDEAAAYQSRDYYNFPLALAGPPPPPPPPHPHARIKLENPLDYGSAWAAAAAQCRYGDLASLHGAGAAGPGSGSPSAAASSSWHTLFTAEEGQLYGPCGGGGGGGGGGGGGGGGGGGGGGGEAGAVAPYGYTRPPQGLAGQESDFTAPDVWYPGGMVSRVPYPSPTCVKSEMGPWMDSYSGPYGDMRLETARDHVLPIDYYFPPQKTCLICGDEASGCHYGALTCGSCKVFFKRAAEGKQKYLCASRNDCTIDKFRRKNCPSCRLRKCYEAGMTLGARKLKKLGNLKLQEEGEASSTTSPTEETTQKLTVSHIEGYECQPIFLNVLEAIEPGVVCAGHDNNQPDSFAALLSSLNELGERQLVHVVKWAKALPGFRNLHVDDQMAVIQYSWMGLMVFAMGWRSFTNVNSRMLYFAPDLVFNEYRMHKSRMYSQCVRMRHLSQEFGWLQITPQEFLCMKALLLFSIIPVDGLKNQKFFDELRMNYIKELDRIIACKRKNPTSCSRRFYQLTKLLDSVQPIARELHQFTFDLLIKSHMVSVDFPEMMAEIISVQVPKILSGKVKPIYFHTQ
In short: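 Antagonist mode: AR-bla HEK293 cells co-treated with test compounds and agonist R1881 for 16 h at 37C, 5% CO2. Beta-lactamase activity read as FRET fluorescence after 2 h room-temperature substrate loading.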

[15] = biological target: Androgen receptor (Homo sapiens) (UniProt P10275); assay: qHTS assay to identify small molecule agonists of the androgen receptor (AR) signaling pathway using the MDA cell line (AID 743040; further: nearly all actives have a fitted effect of over 20% in size)
In short: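 Luciferase read-out, ONE-Glo, 30 min RT. Cells: MDA-kb2 AR-luc, MMTV promoter with AR and GR response elements. Compound exposure 16 h, 37C, 0% CO2, after 5 h pre-incubation. qHTS agonist mode.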

[16] = qHTS assay to identify small molecule antagonists of the androgen receptor (AR) signaling pathway using the MDA cell line - cell viability counter screen (AID 743041; further: nearly all actives have a fitted effect of over 45% in size; further: potency means the concentration at half of the fitted maximal effect)
In short: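 Cytotoxicity counter screen: MDA-kb2 AR-luc cells, compound + R1881, 16 h, 37C, 0% CO2; CellTiter-Fluor added at 15.5 h, fluorescence read after 30 min.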

[17] = biological target: Androgen receptor (Homo sapiens) (UniProt P10275); assay: qHTS assay to identify small molecule antagonists of the androgen receptor (AR) signaling pathway using the MDA cell line (AID 743042)
In short: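 MDA-kb2 breast carcinoma cells carrying MMTV-luciferase (AR/GR responsive) were co-treated with compounds and the agonist R1881 for 16 h at 37C. Inhibition read as ONE-Glo luminescence; CellTiter-Fluor fluorescence measured in parallel for cytotoxicity.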

[18] = biological target: Estrogen receptor (Homo sapiens) (UniProt P03372); assay: qHTS assay to identify small molecule agonists of the estrogen receptor alpha (ER-alpha) signaling pathway using the BG1 cell line (AID 743079); details: BG1Luc4E2 cells, ERE-luciferase agonist, 22 h; activation: at 70.3 µM (top of the series); further: nearly all actives have a fitted effect of over 20% in size
[19] = biological target: Androgen receptor (Homo sapiens) (UniProt P10275); assay: qHTS assay to identify small molecule agonists of the androgen receptor (AR) signaling pathway (AID 743036; active means well fitted activation curve with a large enough effect in the signal ratio in the repeat runs, with a control signal flat, not every such curve was filed as active; the % refers to the signal ratio)
In short: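 Quantitative HTS of the Tox21 10K library in HEK293 cells bearing a stably integrated UAS-controlled beta-lactamase reporter. Compound exposure lasted 16 h at 37C. Reporter activity was detected by FRET substrate fluorescence after 2 h at room temperature.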

Measured: Potency

CC(COC(=O)c1ccccc1)OC(=O)c1ccccc1 (configuration not stated)
active: [3] 61.1 µM
not listed: [13] | [14] | [15] | [16] | [17] | [18] | [19]
inactive: all other assays above

CC(NCCC(c1ccccc1)c1ccccc1)c1ccccc1 (configuration not stated)
inactive: [15]
active: [13] 2.98 µM | [2] 4.22 µM | [3] 5.31 µM | [4] 21.3 µM | [14] 21.3 µM | [16] 23.7 µM | [17] 23.7 µM | [5] 9.44 µM | [9] 23.9 µM | Aromatase (Homo sapiens) 29.8 µM

COC(=O)C1=C(C)NC(C)=C(C(=O)OCCCN2CCC(c3ccccc3)(c3ccccc3)CC2)C1c1cccc([N+](=O)[O-])c1 (configuration not stated)
active: [13] 4.73 µM | [2] 6.68 µM | [3] 6.68 µM | [4] 21.3 µM | [14] 16.9 µM | [6] 7.5 µM
inactive: [15]

Brc1ccccc1-c1ccccc1
active: [2] 41 µM | [3] 41 µM
inactive: [1] | [4] | [16] | [7]

COC(=O)[C@]1(C)CCC[C@@]2(C)[C@H]1CC=C1C=C(C(C)C)CC[C@@H]12
inactive: [1] | [4] | [16] | [7] | [9] | [12]
active: [3] 61.1 µM | [5] 48.6 µM | [6] 43.3 µM

CN(C)CCOC(c1ccccc1)c1ccccc1 (tested in a mixture with another compound)
active: [6] 61.6 µM | [9] 49.3 µM
inactive: [1] | [15] | [16] | [7] | [8] | [10] | [18] | [11]

CCCCCCCCCCOCC(O)CN (configuration not stated)
inactive: [4] | [19] | [15] | [8] | [9] | [18] | [11] | [12]
active: [13] 4.73 µM | [2] 6.68 µM | [3] 7.5 µM | [5] 5.96 µM | [6] 9.44 µM | Aromatase (Homo sapiens) 33.5 µM

CC1CCCNC1 (configuration not stated)
not listed: [2] | [3] | [4] | [13] | [14] | [15] | [17] | [19]
inactive: all other assays above
